# ± gives the standard deviation of the averaged measurements.
# Experiments:
# Assay in all cases: promoter activity interaction Z-score (Lux/OD deviation from empty-vector control); higher = stronger promoter induction by the compound
# [1] = system: E. coli BW25113 acrABp lux reporter
# Procedure, shortened: (§1)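 Reporter strains of E. coli BW25113 grew at 37°C in 40 µl LB Lennox in 384-well plates. Readings of OD600 and luminescence were taken every 30 min over 12 h, integrated over 0–8 h (wild type) or 1–9 h (deletion strains), and wells below 10% of the median growth value were excluded. Scores are Z-transformed residuals of growth-normalised luminescence from a fit against a control.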
# [2] = system: E. coli BW25113 micFp lux reporter
# Procedure, shortened: as §1
# [3] = system: E. coli BW25113 ompFp lux reporter
# Procedure, shortened: as §1
# [4] = system: E. coli BW25113 robp lux reporter
# Procedure, shortened: as §1
# [5] = system: E. coli BW25113 soxSp lux reporter
# Procedure, shortened: as §1
# [6] = system: E. coli BW25113 tolCp lux reporter
# Procedure, shortened: as §1
# [7] = 0.12 µg/ml, genetic background: wild type
# [8] = 0.12 µg/ml, genetic background: ΔmarA
# [9] = 0.12 µg/ml, genetic background: Δrob
# [10] = 0.12 µg/ml, genetic background: ΔsoxS
# [11] = 0.23 µg/ml, genetic background: wild type
# [12] = 0.23 µg/ml, genetic background: ΔmarA
# [13] = 0.23 µg/ml, genetic background: Δrob
# [14] = 0.23 µg/ml, genetic background: ΔsoxS
# [15] = 0.47 µg/ml, genetic background: wild type
# [16] = 0.47 µg/ml, genetic background: ΔmarA
# [17] = 0.47 µg/ml, genetic background: Δrob
# [18] = 0.47 µg/ml, genetic background: ΔsoxS
# [19] = 0.94 µg/ml, genetic background: ΔmarA
# [20] = 0.94 µg/ml, genetic background: Δrob
# [21] = 0.94 µg/ml, genetic background: wild type
smiles,measurement,setting,value
NC[C@H]1O[C@H](O[C@H]2[C@H](O)[C@@H](O[C@H]3O[C@H](CO)[C@@H](O)[C@H](N)[C@H]3O)[C@H](N)C[C@@H]2N)[C@H](N)C[C@@H]1O [Tobramycin],promoter activity interaction Z-score,[1]; [7],0.275 ± 0.78
same,promoter activity interaction Z-score,[1]; [8],-0.0864 ± 0.66
same,promoter activity interaction Z-score,[1]; [9],-0.374 ± 0.06
same,promoter activity interaction Z-score,[1]; [10],-0.499 ± 0.77
same,promoter activity interaction Z-score,[1]; [11],0.0585 ± 0.16
same,promoter activity interaction Z-score,[1]; [12],-1.02 ± 0.59
same,promoter activity interaction Z-score,[1]; [13],-0.281 ± 0.11
same,promoter activity interaction Z-score,[1]; [14],-0.243 ± 0.067
same,promoter activity interaction Z-score,[1]; [15],0.268 ± 0.32
same,promoter activity interaction Z-score,[1]; [16],0.0843 ± 0.8
same,promoter activity interaction Z-score,[1]; [17],0.184 ± 0.22
same,promoter activity interaction Z-score,[1]; [18],-0.000211 ± 0.53
same,promoter activity interaction Z-score,[2]; [7],0.116 ± 0.093
same,promoter activity interaction Z-score,[2]; [8],-0.103 ± 0.25
same,promoter activity interaction Z-score,[2]; [9],-0.119 ± 0.027
same,promoter activity interaction Z-score,[2]; [10],-0.254 ± 0.025
same,promoter activity interaction Z-score,[2]; [11],0.0087 ± 0.2
same,promoter activity interaction Z-score,[2]; [12],-0.183 ± 0.0032
same,promoter activity interaction Z-score,[2]; [13],-0.106 ± 0.21
same,promoter activity interaction Z-score,[2]; [14],0.447 ± 0.0099
same,promoter activity interaction Z-score,[2]; [15],0.395 ± 0.47
same,promoter activity interaction Z-score,[2]; [16],-0.0629 ± 0.026
same,promoter activity interaction Z-score,[2]; [17],-0.0597 ± 0.061
same,promoter activity interaction Z-score,[2]; [18],-0.0982 ± 0.012
same,promoter activity interaction Z-score,[2]; [19],-0.362
same,promoter activity interaction Z-score,[2]; [20],-0.382
same,promoter activity interaction Z-score,[3]; [7],-0.387 ± 0.068
same,promoter activity interaction Z-score,[3]; [8],-0.3 ± 0.42
same,promoter activity interaction Z-score,[3]; [9],-0.413 ± 0.19
same,promoter activity interaction Z-score,[3]; [10],-0.487 ± 0.17
same,promoter activity interaction Z-score,[3]; [11],-0.622 ± 0.16
same,promoter activity interaction Z-score,[3]; [12],-0.759 ± 0.15
same,promoter activity interaction Z-score,[3]; [13],-0.556 ± 0.035
same,promoter activity interaction Z-score,[3]; [14],-0.0491 ± 0.17
same,promoter activity interaction Z-score,[3]; [15],-0.491 ± 0.36
same,promoter activity interaction Z-score,[3]; [16],-0.148 ± 0.12
same,promoter activity interaction Z-score,[3]; [17],-0.134 ± 0.25
same,promoter activity interaction Z-score,[3]; [18],-0.273 ± 0.14
same,promoter activity interaction Z-score,[4]; [7],0.0204 ± 0.029
same,promoter activity interaction Z-score,[4]; [8],-0.389 ± 0.14
same,promoter activity interaction Z-score,[4]; [9],-0.392 ± 0.68
same,promoter activity interaction Z-score,[4]; [10],-0.688 ± 0.16
same,promoter activity interaction Z-score,[4]; [11],-0.193 ± 0.42
same,promoter activity interaction Z-score,[4]; [12],-0.587 ± 0.68
same,promoter activity interaction Z-score,[4]; [13],-0.421 ± 0.28
same,promoter activity interaction Z-score,[4]; [14],-0.277 ± 0.056
same,promoter activity interaction Z-score,[4]; [15],0.112 ± 0.36
same,promoter activity interaction Z-score,[4]; [16],0.0227 ± 0.29
same,promoter activity interaction Z-score,[4]; [17],-0.0785 ± 0.74
same,promoter activity interaction Z-score,[4]; [18],-0.163 ± 0.8
same,promoter activity interaction Z-score,[4]; [19],-0.438
same,promoter activity interaction Z-score,[5]; [7],-0.268 ± 0.23
same,promoter activity interaction Z-score,[5]; [8],-0.327 ± 0.091
same,promoter activity interaction Z-score,[5]; [9],-0.404 ± 0.1
same,promoter activity interaction Z-score,[5]; [10],-0.552 ± 0.76
same,promoter activity interaction Z-score,[5]; [11],-0.406 ± 0.046
same,promoter activity interaction Z-score,[5]; [12],-0.398 ± 0.089
same,promoter activity interaction Z-score,[5]; [13],-0.3823 ± 0.0022
same,promoter activity interaction Z-score,[5]; [14],-0.224 ± 0.31
same,promoter activity interaction Z-score,[5]; [15],-0.337 ± 0.16
same,promoter activity interaction Z-score,[5]; [16],-0.48 ± 0.096
same,promoter activity interaction Z-score,[5]; [17],-0.274 ± 0.22
same,promoter activity interaction Z-score,[5]; [18],-0.474 ± 0.4
same,promoter activity interaction Z-score,[5]; [21],-0.762
same,promoter activity interaction Z-score,[5]; [20],-0.904
same,promoter activity interaction Z-score,[6]; [7],-0.242 ± 0.84
same,promoter activity interaction Z-score,[6]; [8],-0.0707 ± 0.59
same,promoter activity interaction Z-score,[6]; [9],-0.601 ± 1.1
same,promoter activity interaction Z-score,[6]; [10],-1.14 ± 0.68
same,promoter activity interaction Z-score,[6]; [11],-0.456 ± 0.35
same,promoter activity interaction Z-score,[6]; [12],-1.13 ± 0.17
same,promoter activity interaction Z-score,[6]; [13],-0.0625 ± 1.8
same,promoter activity interaction Z-score,[6]; [14],0.772 ± 0.56
same,promoter activity interaction Z-score,[6]; [15],-0.509 ± 0.71
same,promoter activity interaction Z-score,[6]; [16],-0.277 ± 0.22
same,promoter activity interaction Z-score,[6]; [17],1.06 ± 1.1
same,promoter activity interaction Z-score,[6]; [18],0.0909 ± 0.58
same,promoter activity interaction Z-score,[6]; [21],-0.901 ± 0.46
same,promoter activity interaction Z-score,[6]; [19],-0.459
same,promoter activity interaction Z-score,[6]; [20],-0.895 ± 0.19
same,promoter activity interaction Z-score,"[6]; 0.94 µg/ml, genetic background: ΔsoxS",-0.128 ± 1

# Source: the supplement of paper PMC12282887
